The target of assay [1] is Progesterone receptor (Homo sapiens) (UniProt P06401). As to the kind of experiment: qHTS assay to identify small molecule agonists of the progesterone receptor (PR) signaling pathway (AID 1346784; calls by dose curve; note: nearly all actives have a fitted effect of over 30% in size). The essentials:
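Reporter assay, GripTite PR-UAS-bla HEK 293T cells: 16 hr exposure to DMSO-dissolved compounds at 37C, 5% CO2, in steroid-depleted (2% charcoal-stripped FBS) medium; beta-lactamase measured by FRET fluorescence.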
On the technique in general: Quantitative high-throughput screening tests each substance at several concentrations.

For assay [2] the target is unchanged. Kind of assay: qHTS assay to identify small molecule antagonists of the progesterone receptor (PR) signaling pathway (AID 1346795; active = well fitted inhibition curve with a large enough effect in the signal ratio in the repeat runs, not every such curve was filed as active; the % refers to the signal ratio). In short, it runs like this:
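Stimulus R5020 at 1 nM final; cells HEK293T PR-UAS-bla; medium with 2% charcoal-stripped FBS; compound exposure 16 hr at 37C, 5% CO2; detection by FRET beta-lactamase substrate, 2 hr, room temperature.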

Assay [3] can be described thus: qHTS assay to identify small molecule antagonists of the TGF-beta/Smad signaling pathway - cell viability counter screen (AID 1346824). Note: nearly all actives have a fitted effect of over 50% in size. In short, it runs like this: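 SBE-bla HEK 293T cells, incubated overnight, then compound plus 0.25 ng/mL TGF-beta1 (stock added) for 5 hr at 37 C. Viability was read in the same wells by CellTiter-Glo luminescence after 30 min at room temperature.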

Assay [4] is described as follows: qHTS assay to identify small molecule agonists of the TGF-beta/Smad signaling pathway - cell viability counter screen (AID 1346829). Note: top concentration of the series differs between compounds; nearly all actives have a fitted effect of over 45% in size. In short, it runs like this: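 In parallel with the Smad reporter read, viability of HEK 293T cells stably carrying SBE-bla is quantified by ATP luminescence following 5 hr compound treatment.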
Assay [5] in a line: qHTS assay to identify small molecule agonists of the TGF-beta/Smad signaling pathway (AID 1346859; active = well fitted activation curve with a large enough effect in the signal ratio in the repeat runs, not every such curve was filed as active; the % refers to the signal ratio; note: series mostly up to about 77 µM). The essentials: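 Screening used HEK 293T SBE-bla cells at 4,000/well. Test agents: 5 hr, 37 C. Detection: FRET substrate, 2 hr RT, then excitation 405 nm with emissions at 460 and 530 nm.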
The target in assay [6] is Thyrotropin-releasing hormone receptor (Homo sapiens) (UniProt P34981). Kind of assay: qHTS assay to identify small molecule antagonists of the thyrotropin-releasing hormone receptor (TRHR) signaling pathway (AID 1346877; active = well fitted inhibition curve with a large enough effect in the repeat runs, not every such curve was filed as active; note: series mostly up to about 51 µM). The essentials:
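Kinetic fluorescence (3 min, 1 s resolution) following stimulation with TRH at 1 nM final; HEK293 cells bearing human TRHR; 5 min compound preincubation at RT; concentration-response over 15 points, triplicates.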

Assay [7] has the same target. As to the kind of experiment: qHTS assay to identify small molecule agonists of the thyrotropin-releasing hormone receptor (TRHR) signaling pathway (AID 1346891; calls by dose curve; note: series mostly up to about 58 µM). The essentials:
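Readout was intracellular calcium fluorescence in TRHR-Hek293 cells. Cells were incubated 18 h, dye-loaded 2 h at 37 °C, and treated with compound in agonist mode.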

Assay [8] is described as follows: Human pregnane X receptor (PXR) small molecule agonists, qHTS cell viability counter screen (AID 1346977). Note: nearly all actives have a fitted effect of over 50% in size. In short, it runs like this:
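In each well, the PXR reporter HepG2 line was checked for viability: CellTiter-Fluor reagent added 23hr post-dosing, fluorescence read after 1hr incubation at 37C.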

A short description of assay [9]: Caspase-3/7 induction in HepG2 cells by small molecules, qHTS assay (AID 1346978). Note: nearly all actives have a fitted effect of over 15% in size. The essentials:
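Wild-type HepG2 cells, 2,000/well, settled 5 hr at 37 C and 5% CO2, then compound-treated for 17 hr; caspase-3/7 activity read by luminescent Caspase-Glo 3/7 after 30 min at room temperature.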

The nature of assay [10]: Caspase-3/7 induction in CHO-K1 cells by small molecules, qHTS cell viability counter screen (AID 1346979). Note: nearly all actives have a fitted effect of over 35% in size. In short, it runs like this:
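Following a 5hr settling period, CHO-K1 cells at 1,500 per well received DMSO-dissolved compounds. Cell viability was quantified 16hr later by CellTiter-Fluor fluorescence, measured after 1hr with reagent at 37C.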

Assay [11] can be described thus: Caspase-3/7 induction in CHO-K1 cells by small molecules, qHTS assay (AID 1346980). Note: nearly all actives have a fitted effect of over 15% in size. In short, it runs like this:
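Wild-type CHO-K1 cells exposed to compounds for 17hr at 37 C, 5% CO2. Caspase-3/7 activity then measured by Caspase-Glo 3/7 luminescence after 30min at room temperature.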

For assay [12], the target named is Nuclear receptor subfamily 1 group I member 2 (Homo sapiens) (UniProt O75469). As to the kind of experiment: Human pregnane X receptor (PXR) small molecule agonists, qHTS assay (AID 1346982). Note: nearly all actives have a fitted effect of over 35% in size. Note: potency is the fitted concentration of half-maximal effect. In short, it runs like this:
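Reporter HepG2 cells expressing PXR-Luc are cultured in charcoal-stripped FBS (5%), treated with compounds for 24 hr at 37 C, and assayed by ONE-Glo luminescence after 30 min at room temperature.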

The target in assay [13] is Acetylcholinesterase (Homo sapiens) (UniProt P22303). Kind of assay: Acetylcholinesterase (AChE) small molecule antagonists: colormetric cell-based qHTS assay (AID 1347395; calls by dose curve; note: nearly all actives have a fitted effect of over 30% in size; note: potency is the fitted concentration of half-maximal effect). In short, it runs like this: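 After overnight attachment at 37 C, SH-SY5Y cells get 30 min compound exposure; detection cocktail (acetylthiocholine, DTNB) then incubates 90 min at 37 C, and absorbance reflects AChE-generated thiocholine.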
Chain of Acetylcholinesterase (Homo sapiens) (P22303 whole entry, looked up): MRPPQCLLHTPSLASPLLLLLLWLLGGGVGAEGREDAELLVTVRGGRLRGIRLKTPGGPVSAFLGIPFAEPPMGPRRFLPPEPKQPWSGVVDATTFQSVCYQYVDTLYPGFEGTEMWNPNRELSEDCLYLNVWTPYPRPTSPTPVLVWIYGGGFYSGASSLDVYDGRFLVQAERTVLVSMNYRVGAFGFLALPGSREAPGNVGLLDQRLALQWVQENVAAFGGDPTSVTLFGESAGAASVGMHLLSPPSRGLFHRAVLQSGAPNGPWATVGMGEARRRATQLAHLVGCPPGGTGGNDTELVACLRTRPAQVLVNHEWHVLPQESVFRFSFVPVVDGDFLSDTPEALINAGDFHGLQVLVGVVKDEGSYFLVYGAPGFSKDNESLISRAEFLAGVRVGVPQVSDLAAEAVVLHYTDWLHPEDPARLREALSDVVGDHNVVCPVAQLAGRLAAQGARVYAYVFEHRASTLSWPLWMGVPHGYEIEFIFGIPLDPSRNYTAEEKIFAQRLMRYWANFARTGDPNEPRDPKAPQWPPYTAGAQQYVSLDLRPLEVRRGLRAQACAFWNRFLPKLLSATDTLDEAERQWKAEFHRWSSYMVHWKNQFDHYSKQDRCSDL

Assay [14] in a line: qHTS assay to identify small molecule antagonists of the progesterone receptor (PR) signaling pathway - cell viability counter screen (AID 1346798). Note: series mostly up to about 92 µM; nearly all actives have a fitted effect of over 50% in size. In short, it runs like this:
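In the same plates used for the beta-lactamase readout, cell viability of compound- and R5020-treated PR-UAS-bla HEK293T cells (16 hr, 37C) was assessed by CellTiter-Glo luminescence.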

A short description of assay [15]: qHTS assay to identify small molecule agonists of the progesterone receptor (PR) signaling pathway - cell viability counter screen (AID 1346799; calls by dose curve; note: nearly all actives have a fitted effect of over 45% in size). In short, it runs like this:
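Multiplexed viability read: CellTiter-Glo luminescence, 30 min RT, following LiveBLAzer FRET measurement on PR-UAS-bla HEK293T cells exposed to compounds 16 hr.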

Assay [16] in a line: Caspase-3/7 induction in HepG2 cells by small molecules, qHTS cell viability counter screen (AID 1346981). Note: series mostly up to about 92 µM; nearly all actives have a fitted effect of over 30% in size. In short, it runs like this:
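In this quantitative HTS counter screen, compounds delivered in DMSO were left on unmodified HepG2 cells for 16 hr at 37 C. Viability was then determined fluorometrically with CellTiter-Fluor, in parallel with caspase-3/7 induction in the same wells.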

Results filed as inconclusive are left out. Active and inactive are the calls of the source. Unless noted, calls come from the whole dose curve; as a rule, active = well fitted curve in the direction sought with a large enough effect in the repeat runs; inconclusive = weak or mixed curves; inactive = no such curve, though single readings can be large; an effect the other way counts as inactive or inconclusive.

Drawing on PubChem BioAssay (Tox21), this text covers Potency and outcome for 10 molecules.

Chain of Nuclear receptor subfamily 1 group I member 2 (Homo sapiens) (O75469 whole entry, looked up): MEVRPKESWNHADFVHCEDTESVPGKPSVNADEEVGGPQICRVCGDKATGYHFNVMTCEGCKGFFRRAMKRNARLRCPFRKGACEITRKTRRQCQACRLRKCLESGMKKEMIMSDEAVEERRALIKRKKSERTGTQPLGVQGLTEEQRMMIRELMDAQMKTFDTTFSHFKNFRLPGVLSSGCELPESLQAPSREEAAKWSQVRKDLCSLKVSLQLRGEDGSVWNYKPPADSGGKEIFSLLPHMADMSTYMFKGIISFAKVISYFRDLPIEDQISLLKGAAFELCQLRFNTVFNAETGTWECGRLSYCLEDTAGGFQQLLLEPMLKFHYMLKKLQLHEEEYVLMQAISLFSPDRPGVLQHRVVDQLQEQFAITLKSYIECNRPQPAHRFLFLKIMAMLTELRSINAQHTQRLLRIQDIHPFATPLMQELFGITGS
Chain of Thyrotropin-releasing hormone receptor (Homo sapiens) (P34981 whole entry, looked up): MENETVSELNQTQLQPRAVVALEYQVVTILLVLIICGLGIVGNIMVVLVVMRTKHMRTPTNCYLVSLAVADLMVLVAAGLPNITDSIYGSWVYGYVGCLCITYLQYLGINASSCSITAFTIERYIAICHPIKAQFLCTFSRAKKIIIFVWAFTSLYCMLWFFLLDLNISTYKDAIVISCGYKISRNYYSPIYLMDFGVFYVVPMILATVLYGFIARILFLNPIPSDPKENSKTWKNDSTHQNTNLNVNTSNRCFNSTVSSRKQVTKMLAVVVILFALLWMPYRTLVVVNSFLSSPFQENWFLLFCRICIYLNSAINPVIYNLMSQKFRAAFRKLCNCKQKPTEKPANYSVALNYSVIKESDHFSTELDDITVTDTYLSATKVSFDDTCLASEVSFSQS
Chain of Progesterone receptor (Homo sapiens) (P06401 whole entry, looked up): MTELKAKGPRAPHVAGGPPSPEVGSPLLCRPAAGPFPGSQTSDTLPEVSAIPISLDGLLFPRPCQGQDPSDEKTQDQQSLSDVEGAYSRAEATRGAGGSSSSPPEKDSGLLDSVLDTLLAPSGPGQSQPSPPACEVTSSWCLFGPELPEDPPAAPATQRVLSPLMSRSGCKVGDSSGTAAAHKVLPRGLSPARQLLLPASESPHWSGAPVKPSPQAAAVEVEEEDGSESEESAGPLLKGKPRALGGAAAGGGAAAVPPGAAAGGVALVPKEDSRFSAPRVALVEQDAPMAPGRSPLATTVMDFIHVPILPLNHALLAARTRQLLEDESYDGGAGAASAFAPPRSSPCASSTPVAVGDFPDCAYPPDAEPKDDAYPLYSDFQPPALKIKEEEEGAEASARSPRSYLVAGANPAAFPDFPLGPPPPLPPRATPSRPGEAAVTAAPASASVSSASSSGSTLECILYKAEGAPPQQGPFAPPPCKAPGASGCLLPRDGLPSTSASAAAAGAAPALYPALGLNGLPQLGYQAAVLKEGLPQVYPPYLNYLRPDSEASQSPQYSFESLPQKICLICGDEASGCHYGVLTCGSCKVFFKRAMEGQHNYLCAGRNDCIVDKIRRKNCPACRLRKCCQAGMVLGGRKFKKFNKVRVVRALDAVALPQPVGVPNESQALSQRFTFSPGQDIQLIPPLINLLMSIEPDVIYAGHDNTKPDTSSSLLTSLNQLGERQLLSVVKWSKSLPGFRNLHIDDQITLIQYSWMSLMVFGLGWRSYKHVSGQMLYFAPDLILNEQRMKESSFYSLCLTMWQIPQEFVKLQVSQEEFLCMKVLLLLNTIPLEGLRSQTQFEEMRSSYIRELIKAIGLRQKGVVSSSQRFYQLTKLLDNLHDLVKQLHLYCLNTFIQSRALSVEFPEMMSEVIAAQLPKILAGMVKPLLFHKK

Regarding `CCN[C@H](C)Cc1cccc(C(F)(F)F)c1`, the Potency result in [1], in [2], in [4], in assay [6], in assay [8] and in assay [10] was “inactive” in each case. In addition, the Potency entry in assay [12] and in assay [13] was “inactive” in each case. The result in [3], in assay [5], in [7], in [9] and in assay [11] was inactive.

As to `CCCC[N+](=O)[O-]`, the Potency entry in assay [1], in assay [14], in [15], in assay [4], in [6] and in [10] was “inactive” each time. Further, the Potency entry in assay [16], in assay [12] and in [13] was “inactive” in each case. For the same molecule, the call in assay [3], in [5], in [7] and in assay [9] was inactive.

For `O=CCCl`, the Potency entry in [1], in [14], in [15], in assay [4], in [6] and in [8] was “inactive” each time. Also, the Potency result in [16] and in assay [13] was “inactive” each time. Moreover, the molecule was called inactive in assay [5], in assay [7], in [9] and in assay [11].

In the case of `C(COCC1CO1)OCC1CO1` (configuration not stated), the Potency entry in assay [1], in [14], in [15], in assay [4], in [6] and in [8] was “inactive” throughout. The Potency entry in [10] and in assay [13] was “inactive” throughout. In addition, the outcome in assay [5], in assay [7] and in assay [9] was inactive. Further, the Potency in [12] was 48.6 µM (active).

Turning to `NCC1(CC(=O)O)CCCCC1`, the Potency result in [1], in assay [2], in assay [14], in [4], in [6] and in assay [8] was “inactive” throughout. For the same molecule, the Potency result in assay [10], in assay [16], in assay [12] and in assay [13] was “inactive” in each case. Moreover, the molecule was called inactive in [3], in assay [5], in assay [7], in assay [9] and in assay [11].

For the molecule `Oc1ccc2c3c1O[C@H]1[C@@H](O)C=C[C@H]4[C@@H](C2)NCC[C@@]341`, the Potency result in [1], in assay [14], in assay [8] and in assay [16] was “inactive” in each case. Also, the result in [3], in assay [5], in assay [9] and in assay [11] was inactive.

`CCC(C)(C#N)N=NC(C)(C#N)CC` (configuration not stated): the Potency result in assay [1], in assay [14], in assay [15], in assay [4], in assay [6] and in assay [8] was “inactive” in each case. Moreover, the Potency result in assay [10], in assay [16], in [12] and in assay [13] was “inactive” throughout. Further, the result in [3], in assay [5], in assay [7], in [9] and in assay [11] was inactive.

With `CCN(CCO)CCO`, the Potency entry in assay [1], in assay [2], in assay [14], in assay [4], in [6] and in assay [8] was “inactive” each time. Also, the Potency entry in [10], in assay [16] and in assay [13] was “inactive” in each case. The call in assay [3], in [5], in assay [7], in [9] and in assay [11] was inactive.

As for `COP(=O)(OC)O/C(C)=C/C(=O)N(C)C`, the Potency entry in assay [1], in [2], in [14], in [4], in assay [6] and in assay [8] was “inactive” each time. Besides, the Potency entry in assay [10], in assay [16] and in assay [12] was “inactive” throughout. Besides, the result in assay [3], in [5], in assay [7], in assay [9] and in assay [11] was inactive. The Potency in assay [13] is 40.2 µM (active).

Regarding `CC(C)NCC(O)c1ccc([N+](=O)[O-])cc1` (configuration not stated), the Potency result in [1], in [2], in assay [15], in assay [4], in assay [6] and in assay [8] was “inactive” throughout. Further, the Potency result in assay [10], in assay [16], in [12] and in [13] was “inactive” throughout. Also, the molecule was classed as inactive in assay [3], in assay [5], in assay [7], in [9] and in assay [11].
